Usually inhibition stands for the change of the read-out against control, counted positive when it falls.

Hit rate of the full screen: of about 360,000 compounds, about 2,700 (0.75%) were called active. Cut-off read from the data, not from the text of the source: active = inhibition above about 4.5%; inactive = the rest. Only a selection was taken, and actives are over-represented in it overall.

The subject of this assay is Methionine sulfoxide reductase A (Bos taurus). As to the kind of experiment: bovine MsrA enzyme inhibitors, primary screen, biochemical, absorbance, HTS (AID 651718).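 Note: 0% = vehicle wells with enzyme and 100% = reference inhibitor wells.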 Conditions: purified bovine MsrA, absorbance read-out; at 15.5 µM; hits give high values.
As to `COC(=O)C(C(=O)OC)c1ccccc1NS(=O)(=O)c1cccc2ccccc12`, the inhibition is -0.65% (inactive). As for `COc1ccc(S(=O)(=O)N(C)CC(=O)N2CCCC2)cc1Cl`, the figure is -0.26% (inactive); as for `O=C(/C=C/Sc1ncn[nH]1)c1ccc(Cl)cc1`, 5.19% (active); as for `CCOc1cccc(NC(=O)Cn2nc(-c3ccc4c(c3)OCCO4)ccc2=O)c1`, -0.18% (inactive). Consider `Cc1ccc2nc(-c3ccc(CN4CCC(n5cc(-c6ccccc6)[nH]c5=O)CC4)cc3)c(-c3ccccc3)nc2c1`, for which the inhibition is 1.47% (inactive). On to `COc1cccc2[nH]c(C(=O)NCCc3ccccc3)cc12`, for which the inhibition is -0.25% (inactive). In the case of `Cc1ccc(S(=O)(=O)N(C)c2ccc(OCC(=O)OCc3ccc(C#N)cc3)cc2)cc1` it was 7.12% (active). On to `CC(=O)Nc1ccc(S(=O)(=O)N(C)c2ccc(OCC(=O)OCC(=O)N3CCCCC3)cc2)cc1`, for which the inhibition is -0.39% (inactive). For `NC(=S)NN=Cc1ccc(OC(=O)COc2cc(Cl)c(Cl)cc2Cl)cn1`, the inhibition was 4.84% (active). For the molecule `Cc1[nH]c2ccccc2c1CC(=O)Nc1ccc(Nc2cccnc2)c(-c2cccc(Cl)c2)c1`, the inhibition was 0.91% (inactive). In the case of `Cc1cc(NCc2ccco2)n2c(nc3ccccc32)c1C#N` it was -0.85% (inactive); in that of `COc1cc(/C=N/Nc2nn3cnnc3c3ccccc23)cc(OC)c1OC`, 5.31% (active). On to `Cc1cccc(-n2c(O)c(C=Nc3ccccc3N)c(=O)[nH]c2=O)c1`, for which the inhibition is 5.11% (active).

Turning to `O=C(O)c1ccc(N/N=C/c2ccc3ncccc3c2)cc1`, the inhibition was 5.15% (active). As for `Cc1ccc(Nc2cc(C)nc3c(C)ccc([N+](=O)[O-])c23)cc1`, the inhibition is -0.67% (inactive). For the molecule `CCc1nc2ccc(C(=O)N3CCN(c4cccc(Cl)c4)CC3)cc2nc1CC`, the inhibition is 0.35% (inactive).

For the molecule `O=C(COC(=O)CCC(=O)c1cccs1)NCc1ccco1`, the inhibition is -1.07% (inactive).

As for `Cc1c(C(=O)NNC(=O)c2ccncc2)oc2ccccc12`, the inhibition is 0.46% (inactive).

Regarding `Cc1ccc(C)c(N2C(=O)CS/C2=N\NC(=O)c2ccccc2Cl)c1`, the inhibition was 0.65% (inactive).

Take `CCC(C(=O)OC)n1cnc2scc(-c3ccc(C)cc3)c2c1=O` (centres undefined): the inhibition is 2.62% (inactive).

In the case of `Cc1ccc(/C=N/NC(=O)Cn2nc(C)c(Br)c2C)o1`, the inhibition was 1.58% (inactive). In the case of `Cc1ccc(S(=O)(=O)N(C)c2ccc(OCC(=O)OCC(=O)N(CC#N)c3ccccc3)cc2)cc1` it was 0.73% (inactive); in that of `COc1cccc(NC(=O)N(C)C[C@@H]2OCc3cn(nn3)CCCC(=O)N([C@@H](C)CO)C[C@H]2C)c1`, 0.43% (inactive); in that of `COc1ccc(/C=C(/NC(=O)c2ccco2)C(=O)Nc2ccc(C(C)=O)cc2)cc1`, 6.24% (active).

In the case of `O=C(N/N=C/C=C/c1ccco1)c1cccs1`, the inhibition is 5.18% (active). In the case of `Cc1ccc(C(=O)N/C(=C\c2cn(C)c3ccccc23)C(=O)N2CCN(C)CC2)cc1` it was 3.12% (inactive). Take `COC(=O)N/N=C/c1ccc(-c2ccc(Cl)c(Cl)c2)o1`: the inhibition is 3.75% (inactive).

As for `CCOC(=O)c1c(C)[nH]c(C)c1C(=O)CSc1nc(N)cc(N)n1`, the inhibition was 0.97% (inactive). For `Nc1nnnn1/N=C/c1cccc(Br)c1`, the inhibition is 0.5% (inactive). As to `COC(=O)CN1C(=O)C(O)=C(C(C)=O)C1c1ccc([N+](=O)[O-])cc1` (centres undefined), the inhibition was 4.6% (active). As to `CC(=O)c1ccc(S(=O)(=O)NCC2CCN(C(=O)C(=O)c3cccs3)CC2)cc1`, the inhibition is 0.56% (inactive). As for `O=C(Cn1nnc(-c2ccccc2)n1)N/N=C/c1ccc(-c2ccc(Cl)cc2)o1`, the inhibition is 1.47% (inactive).

With `COc1ccc(S(=O)(=O)NC(C)c2ccccc2)cc1C(=O)N1CCCCC1` (centres undefined), the inhibition was 0.8% (inactive).

In the case of `COc1ccccc1Cc1c(-c2ccc(F)cc2)nc2ccc(C)cn12`, the inhibition was -0.14% (inactive). In the case of `CCN(CC)CC1(O)CCN(C(=O)c2ccc(Cl)c(Cl)c2)CC1` it was -0.14% (inactive); in that of `O=S(=O)(c1cccs1)N1CCCc2nc(-c3ccc(Br)cc3)ccc21`, 0.56% (inactive). As for `CC(=O)N1N=C(c2ccncc2)OC1(Cc1ccccc1)Cc1ccccc1`, the inhibition is 11.8% (active). As to `Cc1ccc(CSc2nsc(C)c2C#N)cc1`, the inhibition was 0.38% (inactive). For the molecule `Cc1cc(C(C)(C)C)cc(S(=O)(=O)Nc2ccc(C(=O)O)cc2)c1C`, the inhibition was 1.5% (inactive).

On to `COc1cccc(CC(=O)N2CCN(C(=O)C(=O)c3cccc(C(F)(F)F)c3)CC2)c1`, for which the inhibition is -0.48% (inactive). For `O=C(CSc1nnc(-c2cccnc2)n1Cc1ccco1)c1ccc(Cl)c(Cl)c1`, the inhibition was -1.02% (inactive). As for `O=C(Cc1c[nH]c2ccccc12)N/N=C/c1cccc(F)c1`, the inhibition is 0.41% (inactive). In the case of `COc1ccc(/C=C(\NC(=O)c2ccccc2)C(=O)NCCN2CCOCC2)cc1OC` it was 2.05% (inactive); in that of `CCOC(=O)/C=C/c1ccccc1O`, 1.24% (inactive).

In the case of `COc1ccccc1-c1n[nH]c2c1[C@H](C)CC[C@H]2C(C)C`, the inhibition was 12.6% (active). Take `COC(=O)[C@]1(Cc2ccccc2)NC=C(C(=O)c2ccccc2)[C@@H]1c1cccc(OC)c1`: the inhibition was 1.03% (inactive). Consider `COC(=O)Nc1nc2ccc(C(=O)C3CC3)cc2[nH]1`, for which the inhibition was 1.54% (inactive). As to `C[N+](C)(C)CCOP(=O)([O-])OC[C@H](O)CO`, the inhibition was 0.34% (inactive). On to `CN1C(=O)C(CC(=O)Nc2ccccc2)S/C1=N/c1nccs1` (centres undefined), for which the inhibition was 1.53% (inactive). In the case of `CCC1S/C(=N/N=C/c2ccco2)NC1=O` (centres undefined) it was 4.55% (active). In the case of `Cc1noc(C)c1COc1ccc2ccc(=O)oc2c1` it was 1.22% (inactive); in that of `CCOc1cc(/C=C2\C(=N)N3N=C(C)SC3=NC2=O)ccc1OCCOc1ccccc1`, -1.53% (inactive); in that of `COCCN(C(=O)C(C)C)c1nnc(-c2ccc(C(C)(C)C)cc2)s1`, -0.05% (inactive).

Consider `OC(CCl)CCl`, for which the inhibition is -0.37% (inactive). In the case of `C[C@H]1CN([C@@H](C)CO)C(=O)CCCn2nncc2CO[C@@H]1CN(C)C(=O)Nc1ccc(N2CCN(C)CC2)cc1` it was -0.42% (inactive); in that of `Cc1ccc(C)c2[nH]c(=O)c(CN(Cc3cccnc3)C(=S)NCc3ccco3)cc12`, 0.59% (inactive). Regarding `Cc1ccccc1N/N=C/c1ccc(N2CCOCC2)cc1`, the inhibition is 1.63% (inactive). In the case of `CCOC(=O)C1=CCC2C(=O)N(Cc3ccccc3)C(=O)C12` (centres undefined) it was -0.57% (inactive); in that of `O=C(N/C(=C\c1ccc([N+](=O)[O-])cc1)C(=O)N1CCOCC1)c1cccc(Br)c1`, 2.94% (inactive); in that of `C=CCNC(=S)N/N=C/c1ccc(C)s1`, 4.91% (active). In the case of `O=C(NC(Cc1ccccc1)C(=O)O)/C(=C\c1ccccc1)NC(=O)c1ccco1` (centres undefined), the inhibition is -0.85% (inactive).

As to `CC(C(=O)NC1CCCC1)N1CCN(S(=O)(=O)c2ccccc2Cl)CC1` (centres undefined), the inhibition is -0.92% (inactive). As for `CN1CCCCC(NC(=O)C(C)(C)C)C1=O` (centres undefined), the inhibition is 0% (inactive). Turning to `COC(=O)/C(C#N)=C/c1occc1C`, the inhibition is 5.68% (active). For the molecule `CCCCNC(=O)C(C)N(CCN(C)C)C(=O)CCCCCN1C(=O)NC(c2ccc(Cl)cc2)C(C(=O)OCc2ccccc2)=C1C` (centres undefined), the inhibition was 1.77% (inactive).

`CSCc1nnc(NC(=O)c2ccc(S(=O)(=O)N3CCCCC3C)cc2)o1` (centres undefined): the inhibition is -0.31% (inactive). As to `O=C(CCNC(=O)c1ccccc1)NN=Cc1ccc(Br)o1`, the inhibition was 0.9% (inactive).

On to `CCC(=O)Nc1c(S(=O)(=O)c2ccccc2)c2nc3ccccc3nc2n1Cc1ccccc1`, for which the inhibition is 2.69% (inactive). In the case of `C=CCOCCN(C)C1=NS(=O)(=O)c2ccccc21` it was 0.32% (inactive). Regarding `CCc1nnc(NS(=O)(=O)c2ccc(NC(=S)NC(=O)/C=C/c3cccs3)cc2)s1`, the inhibition is 4.76% (active). `CC(C)c1ccc(/C=C2\NC(=O)NC2=O)cc1`: the inhibition was 1.9% (inactive). In the case of `COc1ccc(C(=O)Nc2c(N)nc(SCC(=O)N3CCC(C)CC3)[nH]c2=O)cc1OC`, the inhibition is -1.43% (inactive). In the case of `Cc1ccc(NC(=O)CC2S/C(=N/N=C3\CCCc4ccccc43)NC2=O)cc1` (centres undefined) it was -0.26% (inactive); in that of `Cc1ccc(S(=O)(=O)c2c(N)n(C)c3nc4ccccc4nc23)cc1`, 4.64% (active). For the molecule `O=C(Cc1ccccc1)Nc1cccc(C(=O)N/N=C/c2ccco2)c1`, the inhibition was 2.33% (inactive). As for `CNS(=O)(=O)c1ccc(NC(=O)C2CC(=O)N(c3ccc(Cl)cc3)C2)cc1` (centres undefined), the figure is 1.4% (inactive); as for `Cc1cccc(N2CCN(c3ccc(C(N)=O)cc3[N+](=O)[O-])CC2)c1C`, -0.25% (inactive); as for `Cc1ccc(N)cc1CN1CCN(c2ncc(Cc3ccccc3)cn2)CC1`, -0.75% (inactive). Turning to `O=C(Cc1ccc([N+](=O)[O-])cc1)N/N=C/c1ccco1`, the inhibition is 1.04% (inactive). `Nc1nc2c(ncn2[C@@H]2O[C@H](C(=O)N[C@H](Cc3ccccc3)C(=O)NCC3CCCCC3)[C@@H](O)[C@H]2O)c(=O)[nH]1`: the inhibition was 0.66% (inactive).

For the molecule `Cc1ccc(NC(=O)/C(=C\c2ccccc2)NC(=O)c2ccco2)cc1`, the inhibition is 1.7% (inactive). In the case of `Cc1ccc(C(=O)N/N=C/c2sc(=O)n(Cc3cccc(C(=O)O)c3)c2Cl)cc1` it was 6.02% (active); in that of `C/C(=N\Nc1nc2ccccc2[nH]1)c1cccs1`, 4.27% (inactive); in that of `COc1ccccc1CC1(C)C(=O)Nc2ccc(OC(F)(F)F)cc21` (centres undefined), -0.13% (inactive).
